{"source": "PubChem BioAssay (NCATS)", "note": "Results filed as inconclusive are left out. Active and inactive are the calls of the source. The call rests on the fitted dose curve; in most records, active means well fitted inhibition curve with a large enough effect; inconclusive means small, poorly fitted or top-dose-only effect; inactive means flat fitted curve, though single readings scatter. On the % scale 0 is the no-effect control and ±100 the full control effect; potency means the concentration at half of the fitted maximal effect."}
{"target": "Glutathione peroxidase 1 (Homo sapiens) (UniProt P07203)", "sequence (P07203 whole entry, looked up)": "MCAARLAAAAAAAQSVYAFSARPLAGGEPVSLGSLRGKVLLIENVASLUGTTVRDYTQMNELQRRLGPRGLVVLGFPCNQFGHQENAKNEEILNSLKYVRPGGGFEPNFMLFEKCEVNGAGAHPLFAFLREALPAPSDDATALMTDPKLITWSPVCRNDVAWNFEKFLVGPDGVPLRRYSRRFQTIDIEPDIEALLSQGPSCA", "assay": "Primary qHTS Assay for Inhibitors of Recombinant Selenoprotein Glutathione Peroxidase 1 (GPX1) (AID 1845191); further: nearly all actives have a fitted effect of over 65% in size", "settings": "recombinant GPX1, GR-coupled NADPH fluorescence, 15 min; series mostly up to 48.8 µM; activity, negative = inhibition: at the top concentration", "summary_of_the_method": "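NADPH consumption tracked by fluorescence at 340/450 nm between t=0 and t=15 min, room temperature. Final mix: 10 nM GPX1, 100 nM glutathione reductase, 1 mM GSH, 0.5 mM NADPH, 0.5 mM cumene hydroperoxide, 0.01% BSA; 30 min compound–enzyme preincubation.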"}
{"smiles": "c1ccc(C(NCCNC(c2ccccc2)c2ccccc2)c2ccccc2)cc1", "outcome": "inactive"}
{"smiles": "COc1cc(C(O)CO)ccc1O", "note": "(configuration not stated)", "activity, negative = inhibition": "-11.2% (inactive)"}
{"smiles": "Oc1ccc(Cn2cc[nH]c2=S)cc1", "activity, negative = inhibition": "-11.7% (inactive)"}
{"smiles": "Cn1cc(C(=O)OCC2CCN(CCNS(C)(=O)=O)CC2)c2ccccc21", "activity, negative = inhibition": "-7.05% (inactive)"}
{"smiles": "CNc1ncnc2c1ncn2[C@H]1C[C@H](OP(=O)(O)O)[C@@H](COP(=O)(O)O)O1", "activity, negative = inhibition": "-10.6% (inactive)"}
{"smiles": "CCCN(CCc1ccccc1)C1CCc2c(O)cccc2C1", "note": "(configuration not stated)", "outcome": "inactive"}
{"smiles": "CCCOC(=O)c1c(-c2ccccc2)nc(CC)c(C(=O)SCC)c1CCC", "outcome": "inactive"}
{"smiles": "CN(C)CCCc1cc(C(=O)Nc2ccc(-c3ccncc3)cc2)ccc1O", "outcome": "inactive"}
{"smiles": "CN(C)CCC(c1ccc(Br)cc1)c1ccccn1", "note": "(configuration not stated)", "Potency": "inactive"}
{"smiles": "COc1cc2c(CCNC(C)=O)c[nH]c2cc1O", "activity, negative = inhibition": "2.03% (inactive)"}
{"smiles": "COc1ccccc1N1CCN(CCCCN2C(=O)c3ccccc3C2=O)CC1", "outcome": "inactive"}
{"smiles": "O=C(O)CCC(=O)N1CCCC1C(=O)O", "note": "(configuration not stated)", "outcome": "inactive"}
{"smiles": "C[C@H](O)C(=O)C1=Nc2c(nc(N)[nH]c2=O)NC1", "activity, negative = inhibition": "-25.3% (inactive)"}
{"smiles": "Nc1ccc(-c2ccc3ccccc3n2)cc1", "activity, negative = inhibition": "-27.7% (inactive)"}
{"smiles": "NC1(C(=O)O)CCc2cc(C(=O)O)ccc21", "note": "(configuration not stated)", "outcome": "inactive"}
{"smiles": "CN1CCC2(CCN3CCc4c(oc5ccccc45)C3C2)N(C)C1=O", "note": "(configuration not stated)", "activity, negative = inhibition": "4.77% (inactive)"}
{"smiles": "CCOC(=O)C12CC1/C(=N/O)c1ccccc1O2", "note": "(configuration not stated)", "activity, negative = inhibition": "1.96% (inactive)"}
{"smiles": "CCCCCCCCCCCCCCSCC(=O)O", "activity, negative = inhibition": "-0.456% (inactive)"}
{"smiles": "Cn1cc(C(F)(F)F)nc1-c1ccc(OCC(O)CNCCOc2ccc(O)c(C(N)=O)c2)cc1", "note": "(configuration not stated)", "activity, negative = inhibition": "-6.64% (inactive)"}
{"smiles": "CN1CCN(c2nc3cc(C(F)(F)F)ccc3n3cccc23)CC1", "activity, negative = inhibition": "-16% (inactive)"}
{"smiles": "N#C/C(=C\\c1ccc(O)c(O)c1)C(=O)NCCc1ccccc1", "outcome": "inactive"}
{"smiles": "CO/N=C(\\C(=O)N[C@@H]1C(=O)N2C(C(=O)O)=C(CSc3nc(=O)c(O)nn3C)CSC12)c1csc(N)n1", "note": "(some centres not stated)", "Potency": "25.1 µM (active)"}
{"smiles": "O=c1[nH]c(=S)[nH]c(-c2ccccc2)c1Cc1c(O)ccc2ccccc12", "outcome": "inactive"}
{"smiles": "N[C@H](C(=O)O)[C@H]1C[C@@H]1C(=O)O", "outcome": "inactive"}
{"smiles": "CN1CCc2cc(Cl)c(O)cc2[C@@H](c2ccccc2)C1", "outcome": "inactive"}
{"smiles": "Cc1ccc([N+](=O)[O-])cc1S(=O)(=O)N(C)C", "outcome": "inactive"}
{"smiles": "CN1CC(O)C(O)C(O)C1CO", "note": "(configuration not stated)", "outcome": "inactive"}
{"smiles": "CC(=O)N[C@@H](Cc1c[nH]c2ccccc12)C(=O)OCc1cc(C(F)(F)F)cc(C(F)(F)F)c1", "activity, negative = inhibition": "-27.6% (inactive)"}
{"smiles": "CC(=O)O[C@H]1Cc2ccccc2N(C(N)=O)c2ccccc21", "Potency": "inactive"}
{"smiles": "Nc1ccc(N2C(=O)c3ccccc3C2=O)c(Cl)c1", "activity, negative = inhibition": "2.7% (inactive)"}
{"smiles": "COC(=O)C(N)Cc1ccc(Cl)cc1", "note": "(configuration not stated)", "outcome": "inactive"}
{"smiles": "C=CCN1CCc2c(cc(O)c(O)c2Cl)C(c2ccccc2)C1", "note": "(configuration not stated)", "outcome": "inactive"}
{"smiles": "CC[n+]1c(/C=C/C=C2/N(C)c3ccccc3C2(C)C)sc2ccccc21", "activity, negative = inhibition": "1.63% (inactive)"}
{"smiles": "NC(N)=N[C@@H](CCC(=O)O)C(=O)O", "outcome": "inactive"}
{"smiles": "Cc1nc2n(c(=O)c1CCN1CCC(c3noc4cc(F)ccc34)CC1)CCCC2O", "note": "(configuration not stated)", "activity, negative = inhibition": "-12.1% (inactive)"}
{"smiles": "Clc1nccc2c1ccc1ccccc12", "activity, negative = inhibition": "-4.01% (inactive)"}
{"smiles": "COc1cc(/C=C(\\C#N)C(=O)c2ccc(O)c(O)c2)cc(I)c1O", "activity, negative = inhibition": "-1.96% (inactive)"}
